Assay outcomes as filed in PubChem.
gsp antagonist: qHTS for Antagonists of gsp, the Etiologic Mutation Responsible for Fibrous Dysplasia/McCune-Albright Syndrome: qHTS | hit rate 0.4% among 340,000 | Potency, µM (top dose mostly 76.9 µM), without a hit: top-dose activity change, negative = inhibition, hits mostly inhibitors | gsp-mutant cells, cAMP HTRF, 30 min | AID 624288, 2012; calls by dose curve; cell line not stated here;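 also: intracellular cAMP measured with PDE inhibitor Ro 20-1724 present during compound exposure; potency is read from the fitted curve at half-maximal effect; % is scaled to controls: 0 for no effect and ±100 for the full control effect; nearly all actives have a fitted effect of over 65% in size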
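Cells in G418 medium, seeded 16-24 h, 37C; buffer exchange to DPBS + 1 mM CaCl2, 0.5 mM MgCl2, 0.05% BSA; cpds in DMSO + […] (300 uM stock), 30 min 37C; HTRF cAMP detection.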
miR-21 reporter: qHTS Assay for Modulators of miRNAs and/orActivators of miR-21; Potency, µM (series often up to 38.3 µM), inactives show top-dose activity change, positive = activation, usual class: activators; HeLa miR-21 FLuc reporter, luciferase, 48 h; 340,000 tested, under 10 active; AID 2288, 2010;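 also: % of control where 0% means no effect; miR-21 action dims this reporter so a rising signal means less miR-21 action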
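Luminescence from a firefly luciferase reporter carrying a miR-21 binding site downstream, stably expressed under a CMV promoter in HeLa cells that make miR-21 endogenously, reports miRNA modulation after 48 h compound exposure up to approximately 40uM final.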
RXFP1 ag: qHTS Assay for Agonists of the Relaxin Receptor RXFP1. HEK293T-RXFP1 cAMP TR-FRET, 30 min; response scale: percent of porcine relaxin response, buffer zero. Potency, µM (series often up to 57.5 µM), for the others: at the top dose activation, usual class: activators. hit rate 0.3% among 370,000. AID 2676, 2010; also: potency is read from the fitted curve at half-maximal effect; % is scaled to controls: 0 for no effect and ±100 for the full control effect; nearly all actives have a fitted effect of over 60% in size
Target sequence (Q9HBX9 whole entry, looked up): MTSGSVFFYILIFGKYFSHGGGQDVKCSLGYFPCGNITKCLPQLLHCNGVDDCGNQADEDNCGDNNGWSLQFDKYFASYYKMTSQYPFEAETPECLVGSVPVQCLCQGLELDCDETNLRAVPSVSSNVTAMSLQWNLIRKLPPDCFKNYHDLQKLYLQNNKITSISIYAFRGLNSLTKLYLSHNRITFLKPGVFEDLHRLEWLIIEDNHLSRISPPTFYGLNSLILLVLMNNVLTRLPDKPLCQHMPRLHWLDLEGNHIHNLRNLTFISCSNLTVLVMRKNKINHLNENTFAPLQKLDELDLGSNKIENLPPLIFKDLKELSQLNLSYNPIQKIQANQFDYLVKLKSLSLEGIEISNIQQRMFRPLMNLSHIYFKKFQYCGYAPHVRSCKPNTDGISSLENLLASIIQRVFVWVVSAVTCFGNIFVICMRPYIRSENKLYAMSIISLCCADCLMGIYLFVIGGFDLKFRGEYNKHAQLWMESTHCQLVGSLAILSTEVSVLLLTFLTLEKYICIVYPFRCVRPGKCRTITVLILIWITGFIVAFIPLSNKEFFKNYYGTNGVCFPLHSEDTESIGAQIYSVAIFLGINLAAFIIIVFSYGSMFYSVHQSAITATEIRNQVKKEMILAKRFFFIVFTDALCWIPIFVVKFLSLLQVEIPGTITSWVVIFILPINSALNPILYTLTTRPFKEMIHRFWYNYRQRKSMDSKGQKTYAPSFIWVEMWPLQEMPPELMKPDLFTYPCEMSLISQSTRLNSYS
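cAMP rise read by TR-FRET after 30 min, 37C compound exposure (up to 58 uM) in RXFP1-transfected HEK293 cells with Ro 20174 present. EC50 from Hill-equation fits, with 29 nM porcine relaxin as 100% and buffer as basal.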
KinaseGlo FLuc: Counterscreen for Luciferase (Kinase-Glo TM) Inhibition; Luciferin 4-monooxygenase (Photuris pensylvanica), Q27757; hit rate 0.28% among 200,000; Potency, µM (doses to about 38.3 µM), for inactives: at the top dose activity change, negative = inhibition, actives largely listed as inhibitors; Kinase-Glo luciferase, ATP luminescence, 8 min; also: potency is read from the fitted curve at half-maximal effect; % is scaled to controls: 0 for no effect and ±100 for the full control effect; nearly all actives have a fitted effect of over 60% in size
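Recombinant Kinase-Glo luciferase, 10 uM ATP (linear range), luciferin; imidazole pH 7.2 / KCl / MgCl2 / Tween / BSA buffer; 8 min RT; luminescence.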
gsp agonist: qHTS for Agonist of gsp, the Etiologic Mutation Responsible for Fibrous Dysplasia/McCune-Albright Syndrome: qHTS; gsp mutant cells, cAMP HTRF, 30 min; Potency, µM (series often up to 76.9 µM), for inactives: at the highest dose activation (cAMP increase), actives largely listed as activators; hit rate 0.13% among 340,000; active = well fitted activation curve with a large enough effect; inconclusive = small, poorly fitted or top-dose-only effect, or another doubt; inactive = no such curve, though single readings can be large or run the other way; cell line not stated here;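 also: phosphodiesterase inhibitor Ro 20-1724 added with compounds to block cAMP breakdown; potency is read from the fitted curve at half-maximal effect; nearly all actives have a fitted effect of over 60% in size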
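Cells in DMEM/10% FBS with G418 were pretreated with compounds in DMSO plus […] (300 uM stock) for 30 min at 37C. cAMP was measured by HTRF (cAMP-d2 plus anti-cAMP antibody-K) after 30 min at room temperature.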
RXFP1 antag: qHTS Assay for Antagonists of the Relaxin Receptor RXFP1; Relaxin receptor 1 (Homo sapiens), Q9HBX9; HEK293-RXFP1, relaxin-stimulated cAMP HTRF, 30 min; active compounds read low; activity change, negative = inhibition, % at 57.5 µM; hit rate 0.59% among 350,000; AID 1259400, 2018;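 active = activity change of -60% or lower, but not beyond a set lower limit; inconclusive = change between -60% and -40%, or beyond the set limit; inactive = change above -40%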; also: % is scaled to controls: 0 for no effect and ±100 for the full control effect
* marks the source's active call; other numbers are inactive results; ? = inconclusive; . = no result shown; [ ] = another dose, or the depositor's remark. The list is not random: actives were taken first. Their share in the collection is about 1%. Unless noted, calls follow the shape of the dose curve; as a rule, active = well fitted curve in the direction sought with a large enough effect; inconclusive = small, poorly fitted or top-dose-only effect, or another doubt; inactive = no such curve, though single readings can be large; an effect the other way counts as inactive or inconclusive.

SMILES	gsp antagonist	miR-21 reporter	RXFP1 ag	KinaseGlo FLuc	gsp agonist	RXFP1 antag
Cc1ccc(-c2c(C(=O)Nc3ccccc3C)c(C)[nH]c(=S)c2C#N)o1	18%	-3%	28µM*	0%	13%[15.4 µM]	-2
O=C(/C=C/Nc1ccc(F)cc1F)c1cccs1	-1%	1%	1%	7.9µM*	-12%	-10
O=C(O)c1ccccc1NCCc1ccccc1	.	.	.	.	.	-30
O=C(O)c1ccc(N2C(=O)c3cccc4c(C(=O)O)ccc(c34)C2=O)cc1	-7%	0%	?	0%	20µM*	26
COc1cc(CN2CC(=O)N(c3ccccc3Cl)C2=S)cc(OC)c1OC	35µM*	17%	0%	.	-16%	-14
S=c1[nH]nc(C2CCCCC2)n1/N=C/c1ccccc1Cl	40µM*	-11%	-3%	.	27%[15.4 µM]	-37
Cc1nnc(N2CCN(c3ccccc3F)CC2)c2c1nnn2Cc1ccccc1Cl	.	5%	5%	.	.	-8
Oc1ccccc1C=NCc1ccccc1	.	.	.	.	.	-12
O=[N+]([O-])c1ccc(N/N=C/c2cccc(O)c2O)c(S(=O)(=O)N2CCOCC2)c1	?	-13%	0%	-3%	16%	-1
CN1C(=O)S/C(=C\c2ccccc2OCc2ccc(C(=O)O)cc2)C1=O	?	-5%	1%	-3%	-21%	-16
COc1ccc(CNC(=O)Cn2cnc3c(=O)n(C)c(=O)n(C)c32)cc1	6%	16%	18%	-2%	18µM*	14
O=C(O)c1cccc(CN2C(=O)S/C(=C/c3cccc([N+](=O)[O-])c3)C2=O)c1	20µM*	5%	3%	.	?	-38
O=C1c2cccc(O)c2C(=O)c2c(O)cccc21	.	-4%	7%	-2%	.	-6
Cc1nc2c(C(=O)N(C)Cc3ccccc3)c[nH]n2c(=O)c1Cc1ccc(Cl)cc1	.	0%	0%	.	.	.
Fc1ccc2[nH]c3c(N4CCN(c5ccccc5)CC4)ncnc3c2c1	?	29%	0%	-2%	17%	-31
COc1ccc(OC)c(S(=O)(=O)N2CCC(C(=O)Nc3cccc(C)c3C)CC2)c1	-1%	4%	4%	5%	?	20
CN(C)c1ccc(N/C=C/C(=O)c2ccco2)cc1	-29%	-59%	1%	3.5µM*	3%	-64*
Cn1c(N=Nc2ccc(N3CCOCC3)cc2)[n+](C)c2ccccc21	?	-6%	-13%	13µM*	0%[15.4 µM]	-107*
CCCCS(=O)(=O)N1C2=NC(C(=O)OC)=C(C(=O)OC)[C@@H]3N(C)c4ccccc4[C@]23C[C@H]1C(=O)OC	.	.	.	-5%[7.66 µM]	.	.
O=[N+]([O-])c1ccc(C2CN=C(Nc3ccccc3)S2)cc1 (stereo not drawn)	10%	-36%	0%	-2%	-72%	-4
O=C(CCCCCCCCC#CI)Oc1ccccc1	.	.	.	.	.	2
Clc1ccc(-n2ncc3c(N4CCCCCC4)ncnc32)cc1	-5%	12%	0%	-11%	-24%	.
CCOC(=O)c1ccccc1NC(=O)CSc1ccc(-c2sc(-c3ccccc3)nc2C)nn1	.	-2%	9%	.	.	0
COC(=O)c1sc(N2C(=O)C(O)=C(C(=O)c3ccc(C)o3)C2c2ccc(F)cc2)nc1C (stereo not drawn)	12%	-15%	8.9µM*	-2%	?	-12
COc1ccc(S(=O)(=O)N2CCOCC2)cc1NC(=O)CSc1cccc[n+]1[O-]	24%	4%	?	.	16µM*	5
SMILES	gsp antagonist	miR-21 reporter	RXFP1 ag	KinaseGlo FLuc	gsp agonist	RXFP1 antag
COc1ccc(Nc2nc3ccccc3nc2NS(=O)(=O)c2cccs2)c(OC)c1	-9%	-3%	6%	.	-13%	2
Cc1sc2c(c1C)c(=O)n(-c1cccc(C(F)(F)F)c1)c(=O)n2Cc1ccc(F)cc1	.	-5%	1%	.	.	6
CNc1oc(-c2ccc(F)cc2)nc1S(=O)(=O)c1ccccc1	-4%	4%	14%	.	?	17
CC(=O)NCCOc1cccc2ccccc12	2%	-9%	0%	0%	-28%	9
Cc1nc2scc(C)n2c(=O)c1S(=O)(=O)N1CCN(c2ccccc2)CC1	17%	-12%	22%	.	?	5
COc1ccc(Cn2c(-c3ccc(OC)c(O)c3)nc3ccccc32)cc1O	-25%	-21%	-1%	0%	-5%	-72*
COc1cccc(CNc2ccc3[nH]c(=O)[nH]c3c2)c1OCc1ccccc1	-9%	17%	0%	.	11%[15.4 µM]	-32
O=C1NC(=Nc2ccc(O)cc2)S/C1=C/c1ccco1	0%	-7%	-1%	3%	-5%	-61*
O=C(COc1ccc2ccccc2c1Br)Nc1cccnc1	17%	-36%	15%	.	6.3µM*	-15
O=C(N=c1nc2ccccn2s1)c1ccccc1	-6%	-46%	-2%	2.5µM*	21%	-2
O=C(c1ccncc1)N1CCN(C2CCC(c3ccccc3)CC2)CC1 (stereo not drawn)	6%	2%	0%	.	-12%	-64*
N#C/C(=C(/O)c1ccco1)c1nc2ccccc2s1	35µM*	-35%	6%	-9%	-16%	3
O=C(CSc1ccc2nnc(-c3ccncc3)n2n1)NCc1ccco1	10%	-2%	18%	2%	18µM*	.
NC(=S)n1[nH]c(-c2ccc([N+](=O)[O-])cc2)c(N=Nc2cccc(Cl)c2)c1=O	25µM*	4%	-2%	3%	-10%	-7
COC(=O)CN1C(=O)C(C)(C)c2cc(S(=O)(=O)Nc3ccc(C(C)C)cc3)ccc21	.	1%	1%	.	.	-7
CCN(Cc1ccccc1)S(=O)(=O)c1ccc2c(c1)CC(C)N2C(=O)C1CCC1 (stereo not drawn)	.	24%	5%	.	.	-6
c1ccc2c(c1)nnn1c3ccccc3nc21	.	-25%	2%	13µM*	.	.
CCC(=O)N1c2ccc(S(=O)(=O)N3CCC(C)CC3)cc2CC1C (stereo not drawn)	.	-21%	-1%	.	.	.
Cc1[nH][nH]c(=O)c1C(c1ccc(-c2cccc(C(=O)O)c2)o1)c1c(C)[nH][nH]c1=O	-2%	-22%	4%	-2%	-6%	6
